Reference: PubChem BioAssay (NCI)
This is part of a sample that, as a whole, favours compounds with a hit. Of some 83,000 tested, about 20% had one in any assay.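 For each line, cells grew in 96-well plates with the test compound present at a single concentration for 48 hours.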 Values without a mark were called inactive. Active and inactive are the calls of the source. How the source made its calls: active means growth percent below 10; inactive means the rest.

What was measured:
Test in all cases: NCI-60 one-dose screen, 48 h (100 = growth as untreated, 0 = no growth, -100 = all killed)
Conditions in all cases: 10 µM unless noted
DU-145 prostate = system: DU-145 prostate
K-562 leukemia = system: K-562 leukemia
MALME-3M melanoma = system: MALME-3M melanoma
MDA-MB-231 breast = system: MDA-MB-231 breast
RXF 393 renal = system: RXF 393 renal
SF-268 CNS = system: SF-268 CNS
SF-295 CNS = system: SF-295 CNS
SF-539 CNS = system: SF-539 CNS
UACC-257 melanoma = system: UACC-257 melanoma
M14 melanoma = system: M14 melanoma
HCT-15 colon = system: HCT-15 colon
HT29 colon = system: HT29 colon
SNB-75 CNS = system: SNB-75 CNS
SNB-19 CNS = system: SNB-19 CNS
U251 CNS = system: U251 CNS
PC-3 prostate = system: PC-3 prostate
SK-MEL-5 melanoma = system: SK-MEL-5 melanoma
UACC-62 melanoma = system: UACC-62 melanoma
LOX IMVI melanoma = system: LOX IMVI melanoma
SK-MEL-28 melanoma = system: SK-MEL-28 melanoma

| Structure (SMILES) | growth (DU-145 prostate) | growth (K-562 leukemia) | growth (MALME-3M melanoma) | growth (MDA-MB-231 breast) | growth (RXF 393 renal) | growth (SF-268 CNS) | growth (SF-295 CNS) | growth (SF-539 CNS) | growth (UACC-257 melanoma) | growth (M14 melanoma) | growth (HCT-15 colon) | growth (HT29 colon) | growth (SNB-75 CNS) | growth (SNB-19 CNS) | growth (U251 CNS) | growth (PC-3 prostate) | growth (SK-MEL-5 melanoma) | growth (UACC-62 melanoma) | growth (LOX IMVI melanoma) | growth (SK-MEL-28 melanoma) |
| --- | --- | --- | --- | --- | --- | --- | --- | --- | --- | --- | --- | --- | --- | --- | --- | --- | --- | --- | --- | --- |
| Cc1c(Cl)cccc1NC(=O)c1sc2nc3c(cc2c1N)COCC3 | 33% | 13% | 59.4% | 49% | 13.1% | 47.4% | 12.9% | 11.4% | 47.3% | 10.8% | 19.6% | 5.9% (active) | 19.4% | 26.5% | 22.6% | 30.3% | 23.9% | 31.1% | 35.5% | 58.6% |
| O=C1Nc2ccc(Cl)cc2/C1=N/c1nc(-c2ccc(F)cc2)cs1 | 69.8% | 14.6% | 53.6% | 31.3% | 37% | 46% | 39.6% | 48.6% | 36.5% | 38.7% | 43.9% | 22.6% | 58.6% | 34.1% | 25.4% | 17.4% | 41.7% | 7.64% (active) | 19.5% | 42.6% |
| C#CC[C@@H]1C[C@]2(C)[C@H]3CC[C@@H]4[C@H]5[C@H](C(=C)C)CC[C@]5(C(=O)O)CC[C@@]4(C)[C@]3(C)CC[C@H]2C(C)(C)[C@H]1O | 57.4% | 35.1% | 53% | 20.8% | 6.63% (active) | 66.5% | 12.8% | 53.8% | 70.9% | 60.3% | 32% | 35.9% | -8.42% (active) | 56.8% | 26.3% | 4.77% (active) | 74.5% | 72.2% | 44.3% | 92% |
| O=[N+]([O-])c1cccc(CN(Cc2cccc([N+](=O)[O-])c2O)c2ccccc2)c1O | 94.3% | 60.5% | 87.2% | 68.8% | 88.6% | 89.4% | 66.6% | 94.7% | 93.3% | 67.6% | 69.4% | 56.1% | 86.1% | 92% | 85.4% | 71.1% | 90.5% | 69.6% | 79.6% | 96.7% |
| COc1ccc(C(=O)c2cc(OC)c(C)c(OC)c2)cc1OC(=O)CCl | 12.7% | 9.2% (active) | 69.2% | 30.3% | 18.4% | 44.9% | 17.6% | -7.95% (active) | 60.3% | 6% (active) | 12.4% | 55.6% | 38.1% | 28.4% | 17.1% | 13.4% | 9.8% (active) | 38% | 21.8% | 49.5% |
| CN1CCN(CC#CCOC(=O)CNC(=O)[C@]23CCC(C)(C)C[C@H]2C2=CC[C@@H]4[C@@]5(C)CC[C@H](O)C(C)(C)[C@@H]5CC[C@@]4(C)[C@]2(C)CC3)CC1 | 96.7% | 70.1% | 92.5% | 95.5% | 78.1% | 88% | 96.9% | 83.5% | 95.1% | 96.8% | 77% | 75.5% | 80.9% | 87.1% | 83.3% | 83.4% | 88.6% | 90.3% | 81.3% | 104% |
| CC(=O)Oc1ccc(O)cc1 | 102% | 96.7% | 102% | 95.4% | 115% | 98.8% | 101% | 101% | 83% | 98.3% | 104% | 87.3% | 91.1% | 96.2% | 101% | 87.1% | 96.7% | 86.6% | 94.4% | 104% |
| O=C1[C@@H](OS(=O)(=O)CC(F)(F)F)[C@H](c2ccc(F)cn2)N1c1cc2c3ccccc3ccc2c2ccccc12 | 84.5% | 44.5% | 95% | 71.2% | 85.9% | 78.9% | 83.3% | 87.1% | 79% | 72.9% | 61.9% | 64.1% | 83.4% | 77.9% | 69.2% | 62.8% | 67.2% | 58.3% | 70.3% | 79.7% |
| COc1ccc(NC(=O)Nc2ccc(Nc3nc(C)cc(Nc4ccc(C)cc4)n3)cc2)cc1 | -95.8% (active) | -60.9% (active) | -78.7% (active) | -75.8% (active) | -80.7% (active) | -67.9% (active) | -66% (active) | -89.5% (active) | -87.8% (active) | -82.9% (active) | -78.9% (active) | -84.8% (active) | -92.8% (active) | -69.2% (active) | -83.9% (active) | -93.3% (active) | -72.7% (active) | -83% (active) | -85.3% (active) | -76.8% (active) |
| N#CC(C#N)=C1NC(c2ccccc2)=C(c2ccccc2)C(c2ccccc2Cl)=C1C#N | 112% | 98.1% | 108% | 110% | 121% | 109% | 101% | 108% | 75% | 106% | 102% | 80.4% | 107% | 106% | 103% | 87.8% | 105% | 102% | 91.5% | 114% |
| C=C1C(=O)O[C@H]2[C@H]1CC/C(COC(=O)CCCCCCCCC(=O)OC/C1=C/CC[C@@]3(C)O[C@H]3[C@H]3OC(=O)C(=C)[C@@H]3CC1)=C\CC[C@@]1(C)O[C@@H]21 | 6.71% (active) | 1.49% (active) | -18.4% (active) | -41.2% (active) | -86.6% (active) | 20.7% | 87.4% | -36.6% (active) | 24.6% | -44.7% (active) | -31.6% (active) | -27.5% (active) | 58.4% | 43.8% | 12.1% | -6.62% (active) | -32.6% (active) | -18.8% (active) | -84.7% (active) | -12.8% (active) |
| CCN(CC)c1ccc2c(c1)Oc1nc(N)c(C#N)c(N)c1C2Sc1ccc(OC)cc1 (stereo not given) | -0.338% (active) | 13.5% | 1.4% (active) | -0.581% (active) | -0.0562% (active) | 16.5% | 29.1% | -34.6% (active) | 92.1% | -16.2% (active) | 2.89% (active) | -61.6% (active) | -10% (active) | 20.9% | -36.4% (active) | 1.15% (active) | 1.93% (active) | -16.9% (active) | -63.6% (active) | 29.3% |
| COC(=O)[C@]1(C)CCC[C@]2(C)[C@H]3C[C@H]4C(C(C)C)=C[C@]3(CC[C@H]21)[C@@H]1C(=O)N(CCC#N)C(=O)[C@@H]14 | 99.4% | 55.8% | 103% | 89.5% | 86.7% | 89.4% | 99.5% | 98% | 85.4% | 83.1% | 83.2% | 70.5% | 93% | 102% | 87.8% | 31.2% | 71.6% | 62.9% | 98.1% | 108% |
| O=C(Nc1ccc(N=Cc2ccccc2O)cc1)NC1C=c2ccccc2=CC1 (stereo not given) | 102% | 87% | 99.1% | 92% | 108% | 91.9% | 102% | 100% | 91.6% | 110% | 100% | 104% | 86.3% | 100% | 93.2% | 104% | 98.7% | 92.7% | 105% | 99.8% |
| NC(=N\N=C\c1ccccc1O)/C(N)=N/N=C/c1ccccc1O | 80.1% | 71.1% | 79% | 83.6% | 106% | 78.8% | 77.7% | 81.3% | 84.3% | 79% | 66% | 73.8% | 84.4% | 84.4% | 82.7% | 56.1% | 84.6% | 68.9% | 48.6% | 90.5% |
